In all, about 190,000 compounds went through this assay and about 45 (0.02%) were called active. Rule as the data show it: active = inhibition above about 40%. Only a sample is shown.
These molecules were tested against Bcl-2-like protein 2 (Homo sapiens) (UniProt Q92843) (assay: Bcl-W/Bim complex disruptors – biochemical, multiplexed, bead-based flow cytometry, primary screen (AID 952;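 also: 0% = bound tracer without compound and 100% = peptide blocker; higher means less fluorescent Bim peptide bound to Bcl-W beads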)). Conditions: Bim peptide-Bcl-W binding, at 10 µM, hits give high values.
Bcl-2-like protein 2 (Homo sapiens), sequence (Q92843 whole entry, looked up): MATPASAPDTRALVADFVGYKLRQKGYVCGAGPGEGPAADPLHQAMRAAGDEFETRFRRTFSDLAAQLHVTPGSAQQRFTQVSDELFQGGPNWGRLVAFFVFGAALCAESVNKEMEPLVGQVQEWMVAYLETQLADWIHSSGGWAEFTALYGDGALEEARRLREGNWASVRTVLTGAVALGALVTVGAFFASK

inhibition, inactive:
O=C(NC(=S)N1CCN(Cc2ccccc2)CC1)c1ccccc1 -3%, CCOC(=O)c1c(NC(=O)C(C)Sc2c[nH]c3ccccc23)sc2c1CCC2 (stereo not given) -3%, COc1cc(NC(=S)NCc2ccco2)c(OC)cc1Cl -1%, O=C(c1ccc(F)cc1)c1cn(Cc2ccc(F)cc2)c2cc3c(cc2c1=O)OCCO3 -4%, COc1cc(C)c(S(=O)(=O)N2CCOCC2)c(C)c1C -3%, Cc1nnsc1C(=O)N/N=C/c1cccc(C(F)(F)F)c1 -2%, CCOC(=O)c1[nH]c2c(c1-c1ccccc1)C(=O)CC(c1ccc(Cl)cc1)C2 (stereo not given) -3%, COc1ccc(N=C2SC(C(=O)Nc3ccc(F)cc3)CC(=O)N2C)cc1 (stereo not given) 0%, CNC(=O)/C(C#N)=C/c1c(F)cccc1Cl -2%, CCn1ncc(CNC(=O)C2(C)CC2(Br)Br)c1C (stereo not given) -4%, Cc1ccc(N(C(=O)C(F)(F)F)C(C(=O)NC2CCCCC2)c2ccncc2)cc1C (stereo not given) -1%, N#Cc1cccc(Nc2c3c(nc4ccccc24)CCCC3)c1 4%, COc1ccc(Cl)cc1NC(=O)CN(C)Cc1ccc(OC)c(OC)c1 -4%, NC(=O)CC[C@@H]1NC(=O)[C@H](CO)NC(=O)c2cc([N+](=O)[O-])cc(I)c2NCC[C@@H](C(N)=O)NC1=O 0%, O=C(/C=C/c1ccc(N2CCOCC2)cc1)c1ccccc1 -4%, CCCC(C)C(=O)OCC(=O)Nc1c(Br)cc(C)cc1Br (stereo not given) 0%, O=S(=O)(c1ccc(F)cc1)N1CCN(C(=S)NC2CCCC2)CC1 0%, COc1cc2c(cc1NC(=O)COC(=O)/C=C/c1ccccc1)oc1ccccc12 -7%, Cc1ccc(N(C(=O)c2sc(C)nc2C)C(C(=O)NC(C)(C)C)c2ccncc2)cc1 (stereo not given) -1%, COc1ccc(C(=O)CSc2nnc(NC(=O)C3CC(=O)N(c4cccc(OC)c4)C3)s2)cc1 (stereo not given) -2%, O=C(Nn1c(-c2ccc(Cl)cc2)nc2ccccc2c1=O)c1cccnc1Cl 10%, Cc1cc(OCCCN2CCN(Cc3ccccc3)CC2)ccc1[N+](=O)[O-] 0%, COc1ccc(Nc2ncc(F)c(N3CCOCC3)n2)cc1 -1%, CCCCCOc1ccc(/C=C/C(=O)NCCc2nc3ccccc3[nH]2)cc1OC -7%, CCCC/C(C)=N/NC(=O)NC1CCCCC1 -3%, COc1ccnc(Oc2ccccc2)c1-c1ncn[nH]1 -1%, N=c1n(CCc2ccccc2)c2ccccc2n1Cc1ccccc1F -6%, COc1ccccc1NC(=S)N1CCN(C(c2ccccc2)c2ccccc2)CC1 1%, O=C(c1ccncc1)N1CCN(c2ccc3ccccc3n2)CC1 0%, Cc1ccc(C(=O)Oc2coc(CSc3nnc(NC(=O)c4cccs4)s3)cc2=O)cc1C -6%, COc1ccc(NC(=O)C(=O)NCC(=O)Nc2cccc(C(F)(F)F)c2)cc1 1%, CCN(CC)C(=O)CS(=O)CC(=O)Nc1cc(OCCOC)c(Cl)cc1Cl (stereo not given) -1%, Brc1cc(/C=N/n2cnnc2)oc1Br -2%, CCc1ccc(CN(C)C(=O)CCc2nnc(-c3ccc(-c4ccccc4)cc3)o2)nc1 1%, CC(C)N(Cc1ccccc1)C(=O)COC(=O)c1cnccn1 -1%, COCC(C)n1c(C)cc(C(=O)CSc2cc(C)c3ccccc3n2)c1C (stereo not given) -6%, O=C(c1cccs1)n1nc(NCc2ccccc2)nc1NCc1ccccc1 0%, Cc1ccc(NCc2n[nH]c(=S)n2-c2ccccc2)cc1Cl 0%, Cc1cc2nc(C(F)(F)F)cc(-c3cccs3)n2n1 0%, O=C1Oc2ccccc2C(=O)/C1=C/c1ccccc1O 0%, Cc1ccc(/C=C/C(=O)Nc2cc(S(=O)(=O)N3CCCCCC3)ccc2OCC(F)(F)F)o1 -2%, Cc1ccc(C2CC(c3cccc(NS(C)(=O)=O)c3)=NN2S(C)(=O)=O)cc1 (stereo not given) -1%, COCCn1c(=O)[nH]c(=O)c2cc(C(=O)c3cc(OC)ccc3O)cnc21 -3%, CC1(C)CC(=O)C=C(N2CCOCC2)C1 -2%, Cc1cc(OCCCC(=O)NCCN2C(=O)S/C(=C\c3cccnc3)C2=O)ccc1Cl -3%, O=C(N/N=C/c1ccc(OCc2ccccc2)cc1)c1ccc(O)cc1 0%, CC(C)C(O)C1CCN(Cc2nc(Cc3ccccc3Cl)no2)CC1 (stereo not given) 1%, CSc1ccc(/C=C/C(=O)NC23CC4CC(CC(C4)C2)C3)cc1 -2%, CN1CCN(/N=C/c2ccc(-c3ccc([N+](=O)[O-])cc3)o2)CC1 3%, Cc1ccnc(NC(=O)CCCOc2ccccc2)c1 -1%, Cc1ccc(CCCOC(=O)C[N+]2(C)CCCC2)cc1 3%, COc1ccc(-c2csc3ncnc(Oc4ccc5c(C)cc(=O)oc5c4)c23)cc1 -9%, CCn1c(SCc2ccccc2)nc2c(c1=O)SCC2 -2%, CCOC(=O)C1=C(CN2CCCCCC2)NC(=O)NC1c1cccc([N+](=O)[O-])c1 (stereo not given) -2%, FC(F)Oc1ccccc1NC(=S)Nc1cccc(Cl)c1Cl -3%, CCC(C)NC(=O)c1ccc(N2CCC3(CC2)OCCO3)c([N+](=O)[O-])c1 (stereo not given) -1%, C=C(C)C1CC=C(C)/C(=N\NC(=O)CNc2ccccc2OC)C1 (stereo not given) 0%, NCCCC[C@@H]1NC(=O)[C@H](CCC(=O)O)NC(=O)c2cc([N+](=O)[O-])cc(I)c2NCC[C@@H](C(N)=O)NC1=O 2%, Cc1nnc(SCC(=O)N2CCOCC2)[nH]c1=O -4%, OCCC1CN(Cc2ccc(Oc3ncccn3)cc2)CCN1CCc1ccccc1 (stereo not given) -3%, Cc1[nH]c2ccccc2c1/C=N\NC(=O)Cn1nnc(-c2ccccc2)n1 -6%, CCOC(=O)C1=NOC(Cn2cc(C(C)=O)c(=O)[nH]c2=O)C1 (stereo not given) -3%, CN(C)c1ccc(Nc2c3c4c(cccc4n(C)c2=O)C(=O)c2ccccc2-3)cc1 14%, C1CC1Cc1noc(CN2CCN(CC3CC3)CC2)n1 -3%, COC(=O)c1nn(-c2cccc(Cl)c2)ccc1=O 1%, O=C(CC1C(=O)NCCN1CC(c1ccccc1)c1ccccc1)NCCc1cn[nH]c1 (stereo not given) -4%, O=C(CCN1C(=O)c2ccccc2C1=O)NCCCn1ccnc1 0%, Cc1cc(C)c2c(n1)sc1c(=O)n(-c3ccccc3)c(=O)[nH]c12 -3%, Cc1ccccc1NS(=O)(=O)CCCCC(Cl)(Cl)Cl 0%, COc1ccc(NS(=O)(=O)c2ccc(NC(=O)c3ccc(N(C)S(C)(=O)=O)cc3)cc2)cc1 -8%, CCc1ccc(-n2c(SCc3cc(=O)n4cc(Br)ccc4n3)nc3[nH]ncc3c2=O)cc1 -4%, COCCNC(=O)C(c1ccc(O)cc1)N(C(=O)CCC(=O)Nc1nccs1)c1ccc(C)cc1 (stereo not given) -3%, O=C(CN1CCN(S(=O)(=O)c2ccc(Br)cc2)CC1)Nc1ccccc1C(=O)c1ccccc1 -9%, O=C(NCC1COc2ccccc2O1)C1(c2ccccc2)CCCC1 (stereo not given) -1%, OCCCC1CCCCN1Cc1nc(Cc2ccccc2Cl)no1 (stereo not given) 4%, CCOC(=O)/C(=N\Nc1cc(Cl)ccc1Cl)N1CCN(C)CC1 -5%, COC(=O)c1c(NC(=O)CN(c2ccc(C)c(C)c2)S(C)(=O)=O)sc2c1CCCC2 -6%, Cc1ccc(S(=O)(=O)N2CCCC2C(=O)OCc2nc3sc(C)c(C)c3c(=O)[nH]2)cc1 (stereo not given) -3%, CN(C)c1nc(N)nc(Cn2nnc(-c3ccc(C(F)(F)F)cc3)n2)n1 -5%, CC(=O)N/N=C/c1cc2c(cc1[N+](=O)[O-])OCO2 -2%, O=C(CN1CCN(C(=S)NC2CCCC2)CC1)Nc1ccc(Oc2ccccc2)cc1 -12%, Cc1ccc2nsnc2c1NC(=O)c1ccccc1[N+](=O)[O-] 0%, CC(C)N1CCC(N2CCN(Cc3cccnc3)CC2CCO)CC1 (stereo not given) -4%, CCN(CCCNC(=O)CCn1c(=O)[nH]c2ccsc2c1=O)c1ccccc1 1%, O=C(COC(=O)c1ccccc1C(=O)N1CCN(c2ccccc2)CC1)NCc1ccccc1 -3%, O=C(CCCO)N/N=C/c1cc(Br)ccc1O -3%, CC(C)(C)CN1CCNC(=O)C1CC(=O)NC1Cc2ccccc2C1 (stereo not given) 1%, COc1ccc(C(=O)N2CCC(C(=O)Nc3ccc(C)cc3)CC2)cc1 -1%, N#Cc1ccc(-c2nc3cc(C#N)c(C#N)cc3nc2-c2ccccc2)cc1C#N 0%, COc1ccc(NC(=S)SC)cc1OC -2%, O=C(N/N=C/c1ccc([N+](=O)[O-])o1)c1cccc(S(=O)(=O)N2CCOCC2)c1 0%, C=CCOC(=O)C1=C[C@@H](c2ccccc2)C[C@@H](OCc2ccc(CO)cc2)O1 0%, CCC(C)(C)NC(=O)CN(C(=O)CCC(=O)Nc1cc(C)ccn1)c1ccc2c(c1)OCCO2 1%, Cn1c(=NC(=O)c2ccc3c(c2)OCCO3)sc2cc(S(C)(=O)=O)ccc21 -1%, Cn1nc(-c2ccccc2)c(CO)c1Sc1ccccc1 -2%

Source: PubChem BioAssay AID952 (NMMLSC, 2007)
